High-throughput results deposited in PubChem BioAssay by National Center for Advancing Translational Sciences (NCATS).
D2 antag: antagonizes the human D2 dopamine receptor; inhibition, % at 10 µM; AID 485344; HEK293 TREx D2 cells, calcium flux, dopamine EC80; P14416; actives 2% (n = 340,000); in the data active = inhibition above about 30%; inactive = below that, where a call was filed; note: 0% is about no effect
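Calcium flux kinetic readout in an inducible HEK293 TREx D2 line plated overnight at 30 C. After 180 s compound exposure, an EC80 dopamine challenge follows with another 180 s kinetic read to detect antagonism.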
D2 ag-1: human D2 receptor agonism in beta-arrestin assay | actives 0.084% (n = 360,000) | activation, % (no concentration beside the values) | P14416 | DiscoveRx PathHunter D2 beta-arrestin, luminescence, 90 min; 100% = 57 uM dopamine signal; in the data active = activation above about 40%; inconclusive = between about 15% and that limit
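DiscoveRx PathHunter D2 beta-arrestin cells (2,100/well) attached overnight, then compound-stimulated 90 min at 37 C in HBSS/10 mM HEPES/0.1% Tween-20 buffer; beta-galactosidase complementation read by luminescence after 1 h at ambient temperature. Dopamine 57 uM final (EC100) as control.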
D2 PAM-1: D2 dopamine receptor (human) potentiation; P14416; HEK293 T-REx D2, calcium flux, EC20 dopamine potentiation; potentiation, % at 10 µM; actives 0.34% (n = 340,000); AID 485347;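 active = potentiation over 3 SD above the plate norm, cut at about 30% in these data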; note: 0% is about no effect
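Primary screen. Calcium kinetics in induced HEK293 T-REx D2 cells: compound pre-addition 180 s, EC20 dopamine, 180 s more.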
D2 PAM-2: human D2 receptor positive allosteric modulation; P14416; DiscoveRx D2 beta-arrestin cells, luminescence, 90 min; 100% = 57 uM dopamine signal; potentiation, % (no concentration beside the values); actives 0.23% (n = 360,000); AID 624464; in the data active = potentiation above about 50%; inconclusive = mostly about 30% to 49%
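PathHunter D2 cells, attached overnight at 37 deg C, received compound in DMSO plus dopamine at EC20 (50 nM final) for 90 min at 37 deg C. Beta-arrestin recruitment was read as luminescence after 1 h with detection reagent at ambient temperature.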
D2 ag-2: D2 dopamine receptor (human) agonism. P14416. HEK293 T-REx D2 cells, calcium flux agonist mode. activation, % at 2 µM. actives 0.53% (n = 340,000). AID 485358;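 active = activation over 3 SD above normal in the single-dose calcium agonist read, cut at about 30% in these data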; note: 0% is about no effect
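In this primary screen, compounds producing a positive calcium signal within 180 s of addition to tetracycline-induced, force-coupled HEK293 Trex D2 cells are flagged; cells are dye-loaded with a no-wash calcium kit beforehand.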
D3 arrestin ag: confirmation of human D3 dopamine receptor agonists, beta-arrestin | shares compounds with D2 ag-2 | Potency, µM (series often up to 76.9 µM), without a hit: at the highest dose activation, most hits filed as activators | DiscoveRx D3 beta-arrestin cells, luminescence, 90 min | actives 4% (n = 2,300);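 note: potency is the fitted concentration of half-maximal effect; 100% = dopamine control response; nearly all actives have a fitted effect of over 70% in size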
Target sequence (P35462 whole entry, looked up): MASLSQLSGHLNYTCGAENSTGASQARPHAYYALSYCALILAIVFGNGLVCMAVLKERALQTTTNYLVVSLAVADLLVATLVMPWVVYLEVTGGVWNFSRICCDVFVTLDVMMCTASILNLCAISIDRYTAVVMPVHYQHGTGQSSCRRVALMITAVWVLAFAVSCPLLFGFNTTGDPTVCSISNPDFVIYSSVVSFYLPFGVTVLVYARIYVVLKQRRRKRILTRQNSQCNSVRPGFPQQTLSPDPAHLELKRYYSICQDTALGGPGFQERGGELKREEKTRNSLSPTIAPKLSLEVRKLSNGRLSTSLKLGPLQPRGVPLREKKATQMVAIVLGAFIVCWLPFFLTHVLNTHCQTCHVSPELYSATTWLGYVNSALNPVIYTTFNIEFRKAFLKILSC
D2 ag-3: D2 receptor agonism, beta-arrestin counterscreen; Potency, µM (series often up to 76.9 µM), without a hit: at the highest dose activation, actives largely listed as activators; shares compounds with D2 ag-2; DiscoveRx PathHunter D2 beta-arrestin, luminescence, 90 min; response scale: percent relative to full dopamine signal; actives 5.9% (n = 2,300); note: potency is the fitted concentration of half-maximal effect; % of control where 0% means no effect; nearly all actives have a fitted effect of over 70% in size
The depositor's hits bear a star; ? = inconclusive; · = no result shown. The list is not random: actives were taken first. Their share in the collection is about 2.4%. Unless noted, calls come from the whole dose curve; as a rule, active = well fitted activation curve with a large enough effect; inconclusive = small, poorly fitted or top-dose-only effect; inactive = flat fitted curve, though single readings scatter.

SMILES | D2 antag | D2 ag-1 | D2 PAM-1 | D2 PAM-2 | D2 ag-2 | D3 arrestin ag | D2 ag-3
O=C(NCCNC1CCC(c2ccccc2)CC1)c1cccs1 (configuration not stated) | 48.2* | -2.1 | -11.3 | -18.4 | 50.5* | -4.8% | -3.2%
COc1ccc(OC)c(-n2c(CN3CCC(C(N)=O)CC3)nc3ccccc3c2=O)c1 | 4.5 | 0.1 | -15.3 | 3.1 | 56.5* | -0.2% | -0.5%
COc1cc(OC)c2ccc(=O)oc2c1C(CCN1CCN(c2ccccc2)CC1)c1ccc(N(C)C)cc1 (configuration not stated) | 61.6* | 2.1 | -15.0 | -20.3 | 53.0* | 1.1% | 11.8%
CCCCC(=O)OCc1c(-c2cccc(OC)c2)ncc2ccccc12 | 25.4 | 1.1 | -4.0 | -3.3 | -0.8 | -8.4% | 1.6%
COc1ccc(-c2c(-c3cc(OC)cc(OC)c3)n(C)c3ccc(-c4ccc5[nH]ccc5c4)cc23)cc1 | · | -3.0 | 14.1 | -6.9 | · | 3.5% | 3.9%
O=C(NCCS(=O)(=O)N1CCN(c2ccccc2)CC1)c1ccccc1F | -4.4 | 1.7 | 15.4 | 3.5 | 2.9 | -6.4% | 8.1%
CCOC(=O)C1CCN(CC(=O)Nc2c(C(=O)OC)[nH]c3cccc(Cl)c23)CC1 | 13.5 | 1.0 | -9.1 | -15.2 | 25.6 | 8.7% | 4.7%
O=S(=O)(Nc1cccc(-c2ccc(N3CCCCC3)nn2)c1)c1ccc(Cl)s1 | · | · | -0.9 | · | -0.3 | · | ·
CN(C)/C=N/c1ncc(C(=O)c2ccc(Cl)cc2Cl)s1 | -11.8 | -7.0 | -0.2 | -0.2 | 0.8 | · | ·
N#CCCCSc1ncccc1-c1nc2ccccc2[nH]1 | -5.6 | -0.1 | 4.4 | 1.0 | 0.3 | · | ·
COc1ccc(NCc2nnc(SCC(=O)NCc3ccco3)n2-c2ccccc2OC)cc1 | 10.6 | -4.9 | 6.0 | -18.2 | -0.7 | · | ·
O=C(c1ccc(OCC2CCCO2)cc1)N1CCN(S(=O)(=O)c2cccc(F)c2)CC1 (configuration not stated) | 11.7 | -2.5 | 1.8 | 13.7 | 0.4 | -1.5% | 1.9%
O=C1CC(N2CCN(c3ccccc3Cl)CC2)C(=O)N1c1ccccc1 (configuration not stated) | -8.0 | -1.8 | 3.9 | -4.2 | 0.2 | · | ·
CN(Cc1ccccc1)C(C(=O)NC1CCCCC1)c1ccc(Cl)cc1 (configuration not stated) | · | · | 7.6 | · | -0.4 | · | ·
COc1ccc2c(c1)c1c(c(=O)n(Cc3ccccc3)c(=O)n1Cc1ccccc1)n2C | · | · | 6.5 | · | 0.3 | · | ·
c1ccc(CCCNCC2COc3ccccc3O2)cc1 (configuration not stated) | 85.9* | 10.3 | -33.1 | -18.4 | 47.8* | ? | 14.3%
Cc1ccc(C(=O)Nc2cc(C(F)(F)F)ccc2-n2cncn2)o1 | 1.7 | -4.1 | 0.2 | 3.3 | -0.3 | · | ·
Cc1ccnc(NC(=O)CCCc2c[nH]c3ccccc23)c1 | -4.3 | -1.3 | 7.1 | 5.4 | -0.8 | · | ·
Cc1cc(=O)[nH]c2c(C)cc(S(=O)(=O)NCc3ccccc3)cc12 | 5.4 | 4.2 | -4.6 | 9.5 | 36.3* | -2.0% | -2.0%
CC1=C(C(=O)Nc2cccc(Cl)c2C)C2(CCCCCC2)OC1=O | · | · | 0.3 | · | 0.5 | · | ·
COc1ccc(CN2CCN(c3ccccn3)CC2)c(OC)c1 | 82.9* | ? | -21.6 | 3.3 | 84.3* | 22.4% | ?
COc1ccc(N2CCN(C(=O)C3CCN(S(=O)(=O)c4cn(C)cn4)CC3)CC2)cc1 | · | · | 4.8 | · | 1.5 | · | ·
COc1ccc2c(c1)CC(C(=O)NCCCN1CCN(c3ccccc3F)CC1)CO2 (configuration not stated) | · | · | -25.3 | · | · | · | ·
Cc1ccc(NC(=O)COC(=O)Cc2ccc(Br)cc2)cc1S(=O)(=O)N1CCOCC1 | · | 0.8 | · | -1.7 | · | · | ·
CCC(C)N(CCNC(=O)c1ccc2c(c1)NC(=O)c1ccccc1S2)C1CCCCC1 (configuration not stated) | · | -6.3 | -28.3 | -31.8 | · | -10.5% | -2.6%
